SF-1 inh: inhibitors of human SF-1, primary screen, cell-based, CHO-K1, Gal4-SF-1 LBD, luciferase luminescence; inhibition, % at 10 µM; CHO-K1 Gal4-SF-1 LBD luciferase reporter; Steroidogenic factor 1 (Homo sapiens), Q13285; 0.55% of 65,000 active;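 active = inhibition above the mean inhibition of all tested compounds plus 3 SD, cut at about 48% in these data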;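 note: 0% = SF-1 transfected cells with DMSO and 100% = mock-transfected cells lacking SF-1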
Target sequence (Q13285 whole entry, looked up, the tested form may be a part): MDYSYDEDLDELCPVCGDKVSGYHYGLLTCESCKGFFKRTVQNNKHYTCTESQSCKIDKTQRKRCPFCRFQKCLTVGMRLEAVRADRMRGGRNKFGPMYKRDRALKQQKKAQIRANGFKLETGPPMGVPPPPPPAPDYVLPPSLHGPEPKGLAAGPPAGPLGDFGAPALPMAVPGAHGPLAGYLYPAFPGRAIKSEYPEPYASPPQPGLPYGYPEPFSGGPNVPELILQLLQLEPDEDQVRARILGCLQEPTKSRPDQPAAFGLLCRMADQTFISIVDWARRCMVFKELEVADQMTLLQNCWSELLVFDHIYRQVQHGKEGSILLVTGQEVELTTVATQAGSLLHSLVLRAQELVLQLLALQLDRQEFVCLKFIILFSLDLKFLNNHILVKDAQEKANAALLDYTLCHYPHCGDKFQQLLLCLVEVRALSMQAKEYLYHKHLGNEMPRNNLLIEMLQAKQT
* = called active by the depositor. Many of the other results were omitted from the sample, so hits are more common in it than they were.

SMILES	SF-1 inh
Cc1cnc(NC(=O)COc2ccccc2Cl)s1	60*
CCCCCCC(=O)c1c(C)[nH]c(C(=O)OCC)c1C	-53
CCOc1ccc(N2C(=O)c3cccnc3C2Nc2ccc(C)cc2)cc1 (stereo unspecified)	0
COc1ccccc1N1CCN(C(=O)C2C3C=CC4(CN(Cc5ccccc5Cl)C(=O)C24)O3)CC1 (stereo unspecified)	17
c1ccc(-n2ncc3c(NCc4ccco4)ncnc32)cc1	-77
Cc1ccc(-c2nc3nc4ccccc4nc3n2Cc2ccco2)cc1	59*
O=C(NC1(C(=O)NC2CCCCC2)CCCCC1)c1ccc2c(c1)OCO2	-11
CCOC(=O)CNc1c(N2CCN(c3ccccn3)CC2)c(=O)c1=O	-14
CCOC(=O)c1nc2nc(C)c(Cl)c(=O)n2[nH]1	7
CC(NC(=O)c1ccco1)C(=O)OCc1cccc(Cl)c1 (stereo unspecified)	-8
COc1ccccc1-c1nnc2sc(-c3ccc(N(C)C)cc3)nn12	64*
CNC(=O)Cn1c(=O)n(C)c2ccccc21	15
CCOC(=O)c1sc2ncn(CC(=O)N(CC)CC)c(=O)c2c1C	17
COc1ccc(-n2c(Cc3cccn3C)nnc2SCC(=O)Nc2cccc(OC)c2)cc1	-10
Cn1c(-c2ccc3c(c2)OCO3)cnc1NCc1ccccc1	-68
CCOC(=O)CC(=O)CSc1nnc2c(n1)[nH]c1ccccc12	-53
CCOC(=O)N1CCN(CC(=O)Nc2cc(OCC)ccc2OCC)CC1	2
CCOC(=O)c1cnc(-n2nc(C)cc2C)nc1NC(C)c1ccccc1 (stereo unspecified)	49*
CCCCS(=O)(=O)NC1=NCN(CCOC(=O)c2ccccc2)CN1	4
CN(CCc1ccccn1)C(=O)CN(C)S(=O)(=O)c1ccc2c(c1)c(=O)n(C)c(=O)n2C	4
CCOc1cccc(C(=O)Nc2nnc(-c3ccco3)s2)c1	-11
O=S(=O)(NCCc1cn2ccccc2n1)c1cccs1	-18
COc1cccc(-c2nnc(SCC(=O)OC(C)C)n2N)c1	8
COc1ccc(-c2nc(CSCC(=O)NCc3ccco3)c(C)o2)cc1	69*
COCCCN(C(C)=O)c1nc(-c2ccc(OC)cc2)cs1	-98
SMILES	SF-1 inh
COc1cccc(-c2nc(-c3ccc(NC(=O)c4cccnc4)cc3)no2)c1	-55
COc1ccc(S(=O)(=O)N(CC(=O)N2CCN(C)CC2)c2ccc(C)cc2)cc1OC	0
C=CCOc1ccc2c(c1)c(S(=O)(=O)c1ccc(C)cc1)cn2COC	22
Cc1cc(C)n(-c2nc(NC(C)(C)C)nc(NC(C)(C)C)n2)n1	53*
O=C(/C=C\Nc1ccc2c(c1)OCO2)c1ccccn1	83*
CCCc1[nH]nc2c1C1(C(=O)N(CC)c3ccccc31)C(C#N)=C(N)O2 (stereo unspecified)	12
O=C1NC(NS(=O)(=O)c2ccccc2)(C(F)(F)F)C(=O)N1Cc1cccnc1 (stereo unspecified)	10
O=C(Nc1cccc2ccccc12)c1cnccn1	-63
Cn1c2c(c(=O)n(C)c1=O)C(c1cc3c(cc1Br)OCO3)CC(=O)N2 (stereo unspecified)	15
CCC(=O)Nc1nc2ccc3nc(C)sc3c2s1	-56
Cc1cc(C)nc(SCCS(=O)Cc2ccc(Cl)cc2)n1 (stereo unspecified)	-1
COC(=O)NCc1ccc(S(=O)(=O)N2CCOCC2)cc1	-7
O=C(Nc1ccc2c(c1)OCO2)C1COc2ccccc2O1 (stereo unspecified)	-11
Cc1cc(N2CCN(C(=O)c3ccco3)CC2)n2nc(-c3cccc(Cl)c3)cc2n1	12
c1ccc2c(c1)oc1c(Nc3ccc(CN4CCOCC4)cc3)ncnc12	-54
c1ccc(-c2noc(-c3ccc4ccccc4c3)n2)nc1	91*
CC1(C)CC(=O)C2=C(C1)Oc1nc3ccccc3cc1C2C(C#N)C#N (stereo unspecified)	81*
Cc1[nH]c2ccc(-c3nnc(SCC(=O)NCc4ccco4)n3Cc3ccccc3)cc2c1C	1
CCc1ccc2nc(NC(=O)c3cc(C)on3)sc2c1	-117
Cc1nn2cc(-c3ccc(N)cc3)nc2s1	-88
CN1C(=O)c2ccc(C(=O)NC3CCCCC3)cc2C1=O	-6
CC(C)n1nc(C(=O)NCCc2ccc(S(N)(=O)=O)cc2)c2ccccc2c1=O	-7
Nc1nonc1-c1noc(CCCN2C(=O)c3ccccc3C2=O)n1	-50
Nc1nnnn1/N=C/C(Br)=C/c1ccccc1	96*
O=C1c2ccccc2C(O)N1c1ccc(Cl)cc1 (stereo unspecified)	6
SMILES	SF-1 inh
Cc1ccccc1NC(=O)CSc1[nH]c(=O)cc(C)c1C#N	0
COc1ccc2c(c1)sc1nc(-c3ccccc3)cn12	89*
COC(=O)N(C)CCCC1(C)C(=O)N(C)c2ccc(O)cc21 (stereo unspecified)	-2
CCCC1C(c2ccc(OC)cc2)C(C#N)(C#N)C2(C#N)CC1(N)NC2=O (stereo unspecified)	-8
CN(C)c1ccc(NC(=S)c2ccccn2)cc1	86*
CC(=O)NCCc1nc2ccccc2n1Cc1ccccc1	32
COc1ccc(C(=O)CSc2nc3nc(C)cc(C)n3n2)cc1OC	4
C=CCN1C(c2ccc(OCC)cc2)=CS/C1=C(\C#N)c1nnc2n1CCCCC2	9
COc1cccc(NC(=O)C2CCCN(S(=O)(=O)c3cccc4cccnc34)C2)c1 (stereo unspecified)	4
CCS(=O)(=O)N1CCCC(C(=O)NC2CCC(C)CC2)C1 (stereo unspecified)	-18
c1ccc(-c2noc(C3CCCCC3)n2)nc1	-56
CSCc1nnc(NC(=O)c2ccc(S(=O)(=O)N(CC(C)C)CC(C)C)cc2)o1	48*
CCC1(CC)C(=O)NC(=O)NC1=NCCc1ccc(O)cc1	4
O=C1CCN(Cc2nnnn2CC2CCCO2)c2ccccc2N1 (stereo unspecified)	3
Cc1cc(C)n(-c2cc(-n3nc(C)cc3C)ncn2)n1	20
Cc1ccc(NC2=NC(c3ccc(C)cc3)n3c(nc(C)cc3=O)N2)cc1 (stereo unspecified)	-11
CCn1c(C)nc2cc(-c3nc4n(n3)Cc3ccccc3-4)ccc21	96*
CCn1c(SCC(=O)Nc2nc(-c3ccc(C)cc3)cs2)nnc1-c1ccccc1O	-10
COc1ccc(Cl)cc1-n1c(=S)sc2c(=O)[nH]c(SCC(=O)NCC3CCCO3)nc21 (stereo unspecified)	5
COc1ccc(NC(=O)CN2CCN(CC(=O)Nc3ccccc3F)CC2)cc1OC	-13
CC1CCN(c2nc3ccc(C(=O)O)cc3s2)CC1	94*
Cc1cc(NC(=O)c2noc3c2CCCCC3)no1	-39
O=C(Nc1nccs1)c1ccc(CSc2nnnn2-c2ccccc2)cc1	-41
CCN(CC)c1ccc2cc(NC(=O)CCC(=O)O)c(=O)oc2c1	59*
CS(=O)(=O)c1nc(-c2ccccc2)cc(C(F)(F)F)n1	52*
Cc1cccc2[nH]c(-c3ccc(NC(=O)c4ccco4)cc3)nc12	-74
COc1cc2c(cc1NC(=O)c1ccc3c(c1)OCO3)oc1ccccc12	-54
O=C(CCSc1ccccc1)N1CCOCC1	-52

Screens from PubChem BioAssay.
